# High-throughput results as filed in PubChem BioAssay.
# SARS PLpro yeast = qHTS of Yeast-based Assay for SARS-CoV PLP | S. cerevisiae expressing SARS-CoV PLpro, growth rescue | Potency, µM (titrated, usually from 32.9 µM), without a hit: top-dose activity, positive = growth rescue, most hits filed as activators | 0.19% of 330,000 active | AID 485353, 2010; calls by dose curve; note: 0% is about no effect; nearly all actives have a fitted effect of over 55% in size
# Pf growth 48h = Primary qHTS for delayed death inhibitors of the malarial parasite plastid, 48 hour incubation; P. falciparum luciferase growth in erythrocytes, 48 h; AID 504832, 2011; Potency, µM (series often up to 28.7 µM), without a hit: top-dose activity change, negative = inhibition, actives largely listed as inhibitors; 5.9% of 310,000 active; note: % is set by controls: 0 for no effect and ±100 for the full control effect
#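 Growth was read as firefly luciferase luminescence after a 48 h, 37 C, 5% CO2 exposure of compounds to reporter-bearing P. falciparum cultures (0.1% parasitemia, 2% hematocrit final) in Albumax-supplemented RPMI 1640.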
# NS1 inh = qHTS Assay for Inhibitors of Influenza NS1 Protein Function; 0.4% of 270,000 active; AID 2326, 2010; Potency, µM (top dose mostly 46.1 µM), for the others: at the top dose activity, positive = more growth; calls by dose curve; note: actives are rising curves; nearly all actives have a fitted effect of over 50% in size
#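 Growth recovery, yeast-based: influenza A NS1 expressed in S. cerevisiae causes slow growth, and suppressors are detected by OD600. The parent strain without NS1 is used as positive control.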
# Pf growth 96h = Primary qHTS for delayed death inhibitors of the malarial parasite plastid, 96 hour incubation. Potency, µM (top dose mostly 28.7 µM), without a hit: top-dose activity change, negative = inhibition, actives largely listed as inhibitors. AID 504834, 2011. 6.9% of 320,000 active. P. falciparum luciferase reporter growth, 96 h; note: % is set by controls: 0 for no effect and ±100 for the full control effect
#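 Readout is luminescence from an integrated firefly luciferase in P. falciparum. Red cells, 2% hematocrit and 0.05% parasitemia final, were cultured with compound through two parasite generations (96 hours) at 37 C, 5% CO2.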
# An asterisk follows results filed as active; u = inconclusive; x = no result shown; [ ] = dose if it differs, or a comment. The list is not random: actives were taken first. Their share in the collection is about 10%. Unless noted, calls come from the whole dose curve; as a rule, active = well fitted inhibition curve with a large enough effect; inconclusive = small, poorly fitted or top-dose-only effect, or another doubt; inactive = no such curve, though single readings can be large or run the other way. Potency is the fitted concentration of half-maximal effect.
SMILES,SARS PLpro yeast,Pf growth 48h,NS1 inh,Pf growth 96h
COc1ccc(CNc2nc3ccccc3n2Cc2ccc(Cl)cc2)cc1OC,-8%,u,-23%,u
CCOc1ccccc1CN1CCCC(C(=O)c2ccc(OC)c(OC)c2)C1 (stereo unspecified),0%,u,5%,u
NC(CCC(=O)NCS(=O)(=O)O)C(=O)O (stereo unspecified),x,x,-8%,x
COc1ccc(C2C(C(C)=O)=C(O)C(=O)N2c2ccccn2)cc1 (stereo unspecified),0%,5%,4%,10%
CC(=O)c1ccc(S(=O)(=O)N2CCN(C(=O)c3ccc(-n4nc(C)c(Cl)c4C)cc3)CC2)cc1,4%,u,x,13µM*
O=C(Nc1nccs1)c1cnccn1,-2%,22%,6%,51%
CC1CCN(S(=O)(=O)c2c[nH]c(=O)[nH]c2=O)CC1,-9%,-2%,x,1%
COc1ccc2[nH]c3c(C)c4ccncc4c(C)c3c2c1,0%,0.37µM*,-54%,0.37µM*
CCOC(=O)c1c(CN(CC)CC)n(-c2ccccc2)c2ccc(O)cc12,4%,8.3µM*,-1%,u
O=C(CCCN1CCC(n2c(=O)[nH]c3ccccc32)CC1)c1ccc(F)cc1,x,0.81µM*,x,10µM*
CC1(C)Cc2c(c(N3CCOCC3)nc3snc(N)c23)CO1,4%,-6%,-131%,-10%
CCCN(CC1CC1)C(=O)COC(=O)c1oc2c(F)cccc2c1C,-3%,u,x,u
COc1ccc(OC)c(CCNC(=O)C(C)n2nc(C)c3c(C)n(-c4ccccc4)nc3c2=O)c1 (stereo unspecified),1%,-19%,3%,12µM*
CCCN1C(=O)c2cccc3c(N4CCCCC4)ccc(c23)C1=O,18%,-1%,3%,13µM*
O=C1[C@@H]2Cc3c([nH]c4ccccc34)C(c3ccccc3)N2C(=O)CN1CCO (stereo partly specified),1%,5%,3%,-2%
Cc1ccc2c(c1)C1CN(C)CCC1N2Sc1ccccc1[N+](=O)[O-] (stereo unspecified),-2%,u,11%,10µM*
CC(C)(Oc1ccc(F)cc1)C(=O)OCC(=O)c1ccc(S(C)(=O)=O)cc1,-5%,x,x,x
Cc1ccc(NNC(=O)C(O)(c2cccc(C(F)(F)F)c2)c2cccc(C(F)(F)F)c2)cc1,-66%,13µM*,-24%,u
Cc1ccc(/C(O)=C2\C(=O)C(=O)N(C)C2c2cccc([N+](=O)[O-])c2)cc1 (stereo unspecified),0%,71%,2%,-20%
CN(C)CCNC(=O)C(=O)Nc1ccc2c(c1)N(S(=O)(=O)c1cccs1)CCC2,0%,u,x,13µM*
COc1ccc(CNC(=O)CN2C(=O)NC3(CCCCCCC3)C2=O)cc1,-4%,x,x,x
Cc1nn(C)c(Nc2ccc(Br)cc2)c1Br,-1%,u,x,19%
COc1ccc2c(c1)[N+](=O)C(/C(C)=N/NC(N)=S)=C(C)[N+]2=O,x,x,0%,x
CN(Cc1ccon1)C(=O)C1CCC(=O)N(CCc2ccc(Cl)cc2)C1 (stereo unspecified),14%,5%,-7%,u
COCCN(Cc1cc2cc(C)cc(C)c2nc1Cl)C(=O)Nc1ccccc1,-14%,u,3%,0%
COC(=O)c1sc2ccccc2c1NC(=O)c1ccc(S(=O)(=O)N2CCCCC2C)cc1 (stereo unspecified),23%,15µM*,11%,13µM*
CN(CC(=O)NCC(c1ccco1)N1CCCCC1)S(=O)(=O)c1ccc(Cl)cc1 (stereo unspecified),6%,8.3µM*,x,u
CC(C)Sc1nc2sc3c(c2c2nnc(SCC(=O)NCc4ccco4)n12)CCCC3,1%,6.6µM*,-10%,u
N#Cc1ccc(NC(=O)c2cc3cc4c5c(c3oc2=N)CCCN5CCC4)cc1,x,x,1%,x
